Legend:
Assay in all cases: log2 ratio of Biotin-Ahx-Ub-VS probe labelling (fragment/DMSO); higher = less target engagement (more negative = stronger competition), active = hit call of the paper (q ≤ 0.05, log2 ratio ≤ -1)
Details in all cases: compound concentration: 200 uM; treatment time: 3 h
[1] = target: USP34 (UniProt Q70CQ2)
Summary of the method: (§1)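 Labelled DUBs from HEK293T lysate were NeutrAvidin-enriched, digested with LysC and trypsin, and run by diaPASEF LC-MS/MS. Before that, each 495 µg sample in Tris/CHAPS/IGEPAL buffer with protease inhibitors was treated in triplicate with fragment at 200 µM or vehicle for 3 h, then with Biotin-Ahx-Ub-VS at 0.5 µM final for 1 h. Values are average log2 ratios of fragment over vehicle by unpaired t-test, based on global-median-normalised Spectronaut label-free quantities from proteins with ≥2 unique peptides.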

[2] = target: T1, USP36 (UniProt Q9P275)
T1 sequence (whole entry): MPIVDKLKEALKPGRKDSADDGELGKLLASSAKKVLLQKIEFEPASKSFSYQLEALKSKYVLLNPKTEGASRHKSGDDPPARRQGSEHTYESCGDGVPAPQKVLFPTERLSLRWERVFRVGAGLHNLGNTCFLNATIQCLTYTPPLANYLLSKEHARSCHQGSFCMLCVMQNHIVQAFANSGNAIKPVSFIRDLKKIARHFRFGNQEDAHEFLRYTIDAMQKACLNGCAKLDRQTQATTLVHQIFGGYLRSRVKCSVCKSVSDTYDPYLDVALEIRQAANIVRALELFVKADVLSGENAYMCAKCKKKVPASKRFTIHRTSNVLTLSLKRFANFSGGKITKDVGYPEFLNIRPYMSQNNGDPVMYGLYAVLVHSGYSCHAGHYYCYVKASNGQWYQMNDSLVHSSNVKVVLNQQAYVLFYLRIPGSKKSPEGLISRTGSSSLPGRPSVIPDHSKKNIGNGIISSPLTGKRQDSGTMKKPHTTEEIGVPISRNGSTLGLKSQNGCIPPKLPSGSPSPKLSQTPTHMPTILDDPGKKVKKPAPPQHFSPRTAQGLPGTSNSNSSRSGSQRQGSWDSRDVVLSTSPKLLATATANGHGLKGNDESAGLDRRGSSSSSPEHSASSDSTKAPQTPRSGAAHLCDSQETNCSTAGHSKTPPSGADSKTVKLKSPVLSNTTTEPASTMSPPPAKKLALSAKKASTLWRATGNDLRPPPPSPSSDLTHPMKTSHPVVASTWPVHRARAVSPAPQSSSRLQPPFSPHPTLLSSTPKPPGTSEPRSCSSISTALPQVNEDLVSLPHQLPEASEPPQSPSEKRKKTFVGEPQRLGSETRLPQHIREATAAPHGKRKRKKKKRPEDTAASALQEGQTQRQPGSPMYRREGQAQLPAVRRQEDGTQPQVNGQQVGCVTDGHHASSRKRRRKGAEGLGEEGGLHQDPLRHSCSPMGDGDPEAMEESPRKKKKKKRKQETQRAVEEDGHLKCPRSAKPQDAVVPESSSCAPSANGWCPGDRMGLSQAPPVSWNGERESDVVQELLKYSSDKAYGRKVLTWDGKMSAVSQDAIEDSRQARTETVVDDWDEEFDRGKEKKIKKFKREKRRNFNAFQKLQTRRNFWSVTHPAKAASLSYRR
Summary of the method: as §1

[3] = target: T2, USP38 (UniProt Q8NB14)
T2 sequence (whole entry): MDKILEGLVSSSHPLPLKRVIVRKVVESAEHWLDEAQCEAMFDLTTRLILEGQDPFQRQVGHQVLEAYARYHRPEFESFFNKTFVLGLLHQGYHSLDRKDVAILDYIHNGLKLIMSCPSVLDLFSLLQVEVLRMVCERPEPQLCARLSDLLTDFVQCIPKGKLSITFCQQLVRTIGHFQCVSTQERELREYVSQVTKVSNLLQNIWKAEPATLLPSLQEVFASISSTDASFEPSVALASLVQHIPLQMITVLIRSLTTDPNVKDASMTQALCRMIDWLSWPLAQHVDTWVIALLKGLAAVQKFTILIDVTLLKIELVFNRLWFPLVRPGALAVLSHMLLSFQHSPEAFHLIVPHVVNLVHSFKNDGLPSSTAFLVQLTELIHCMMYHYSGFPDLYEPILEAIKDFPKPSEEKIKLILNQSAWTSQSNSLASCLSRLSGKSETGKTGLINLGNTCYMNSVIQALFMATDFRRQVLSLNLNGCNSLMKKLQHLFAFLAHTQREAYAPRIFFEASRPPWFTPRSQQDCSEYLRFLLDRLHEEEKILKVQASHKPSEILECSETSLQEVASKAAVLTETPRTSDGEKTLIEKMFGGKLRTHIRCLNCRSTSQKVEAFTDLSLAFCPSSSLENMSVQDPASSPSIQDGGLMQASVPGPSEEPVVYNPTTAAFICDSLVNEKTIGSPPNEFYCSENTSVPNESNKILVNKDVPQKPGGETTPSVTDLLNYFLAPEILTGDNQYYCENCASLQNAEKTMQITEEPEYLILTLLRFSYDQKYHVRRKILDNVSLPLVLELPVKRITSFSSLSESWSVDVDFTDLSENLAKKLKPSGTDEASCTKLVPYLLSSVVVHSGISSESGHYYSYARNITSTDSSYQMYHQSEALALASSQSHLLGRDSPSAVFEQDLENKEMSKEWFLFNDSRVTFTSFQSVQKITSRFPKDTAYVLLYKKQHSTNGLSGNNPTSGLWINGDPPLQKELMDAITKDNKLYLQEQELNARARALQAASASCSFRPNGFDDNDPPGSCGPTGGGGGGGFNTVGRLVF
Summary of the method: as §1

[4] = target: T3, USP39 (UniProt Q53GS9)
T3 sequence (whole entry): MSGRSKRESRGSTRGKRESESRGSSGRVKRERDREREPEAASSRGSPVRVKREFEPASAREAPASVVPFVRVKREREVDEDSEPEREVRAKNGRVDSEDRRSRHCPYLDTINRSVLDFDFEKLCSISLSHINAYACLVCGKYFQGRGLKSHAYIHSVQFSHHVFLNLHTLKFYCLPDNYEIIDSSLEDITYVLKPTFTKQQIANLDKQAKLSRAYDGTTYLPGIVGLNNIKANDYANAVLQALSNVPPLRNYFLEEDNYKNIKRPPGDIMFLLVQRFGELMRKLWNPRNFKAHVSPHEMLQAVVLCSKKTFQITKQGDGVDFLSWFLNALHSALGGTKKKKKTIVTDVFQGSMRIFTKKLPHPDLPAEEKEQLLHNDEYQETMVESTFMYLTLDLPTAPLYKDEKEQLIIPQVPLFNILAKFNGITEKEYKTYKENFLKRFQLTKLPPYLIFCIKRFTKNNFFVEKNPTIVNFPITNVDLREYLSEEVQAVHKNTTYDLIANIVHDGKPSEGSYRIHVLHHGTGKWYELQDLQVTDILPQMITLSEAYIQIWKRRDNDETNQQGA
Summary of the method: as §1

[5] = target: T4, USP4 (UniProt Q13107)
T4 sequence (whole entry): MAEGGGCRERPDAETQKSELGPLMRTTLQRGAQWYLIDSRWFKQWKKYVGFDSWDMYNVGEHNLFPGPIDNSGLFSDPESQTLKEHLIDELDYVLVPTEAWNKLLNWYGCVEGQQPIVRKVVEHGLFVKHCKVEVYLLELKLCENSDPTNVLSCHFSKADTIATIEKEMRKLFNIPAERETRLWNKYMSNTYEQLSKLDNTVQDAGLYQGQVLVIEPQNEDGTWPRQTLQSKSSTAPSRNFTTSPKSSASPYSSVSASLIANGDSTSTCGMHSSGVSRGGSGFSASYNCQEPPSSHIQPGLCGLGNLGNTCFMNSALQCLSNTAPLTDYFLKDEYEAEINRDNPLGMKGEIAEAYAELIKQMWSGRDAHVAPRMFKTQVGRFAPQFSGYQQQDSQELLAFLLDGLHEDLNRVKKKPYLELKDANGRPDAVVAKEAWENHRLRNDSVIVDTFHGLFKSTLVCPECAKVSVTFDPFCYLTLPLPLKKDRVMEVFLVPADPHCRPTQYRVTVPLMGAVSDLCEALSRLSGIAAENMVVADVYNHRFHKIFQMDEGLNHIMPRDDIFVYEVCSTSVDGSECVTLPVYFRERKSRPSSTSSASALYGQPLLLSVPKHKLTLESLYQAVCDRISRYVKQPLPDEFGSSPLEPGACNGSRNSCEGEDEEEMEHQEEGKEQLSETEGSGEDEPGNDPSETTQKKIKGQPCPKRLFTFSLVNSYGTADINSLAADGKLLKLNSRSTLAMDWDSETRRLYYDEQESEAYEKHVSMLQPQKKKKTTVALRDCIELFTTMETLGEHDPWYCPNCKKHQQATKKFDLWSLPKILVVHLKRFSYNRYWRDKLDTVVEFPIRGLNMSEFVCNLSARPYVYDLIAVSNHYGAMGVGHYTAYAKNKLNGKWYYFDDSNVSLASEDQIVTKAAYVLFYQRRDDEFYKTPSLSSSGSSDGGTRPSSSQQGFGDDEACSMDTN
Summary of the method: as §1

Measured: log2 ratio of Biotin-Ahx-Ub-VS probe labelling

Sequence of USP34 (Q70CQ2 whole entry, the tested form may be a part): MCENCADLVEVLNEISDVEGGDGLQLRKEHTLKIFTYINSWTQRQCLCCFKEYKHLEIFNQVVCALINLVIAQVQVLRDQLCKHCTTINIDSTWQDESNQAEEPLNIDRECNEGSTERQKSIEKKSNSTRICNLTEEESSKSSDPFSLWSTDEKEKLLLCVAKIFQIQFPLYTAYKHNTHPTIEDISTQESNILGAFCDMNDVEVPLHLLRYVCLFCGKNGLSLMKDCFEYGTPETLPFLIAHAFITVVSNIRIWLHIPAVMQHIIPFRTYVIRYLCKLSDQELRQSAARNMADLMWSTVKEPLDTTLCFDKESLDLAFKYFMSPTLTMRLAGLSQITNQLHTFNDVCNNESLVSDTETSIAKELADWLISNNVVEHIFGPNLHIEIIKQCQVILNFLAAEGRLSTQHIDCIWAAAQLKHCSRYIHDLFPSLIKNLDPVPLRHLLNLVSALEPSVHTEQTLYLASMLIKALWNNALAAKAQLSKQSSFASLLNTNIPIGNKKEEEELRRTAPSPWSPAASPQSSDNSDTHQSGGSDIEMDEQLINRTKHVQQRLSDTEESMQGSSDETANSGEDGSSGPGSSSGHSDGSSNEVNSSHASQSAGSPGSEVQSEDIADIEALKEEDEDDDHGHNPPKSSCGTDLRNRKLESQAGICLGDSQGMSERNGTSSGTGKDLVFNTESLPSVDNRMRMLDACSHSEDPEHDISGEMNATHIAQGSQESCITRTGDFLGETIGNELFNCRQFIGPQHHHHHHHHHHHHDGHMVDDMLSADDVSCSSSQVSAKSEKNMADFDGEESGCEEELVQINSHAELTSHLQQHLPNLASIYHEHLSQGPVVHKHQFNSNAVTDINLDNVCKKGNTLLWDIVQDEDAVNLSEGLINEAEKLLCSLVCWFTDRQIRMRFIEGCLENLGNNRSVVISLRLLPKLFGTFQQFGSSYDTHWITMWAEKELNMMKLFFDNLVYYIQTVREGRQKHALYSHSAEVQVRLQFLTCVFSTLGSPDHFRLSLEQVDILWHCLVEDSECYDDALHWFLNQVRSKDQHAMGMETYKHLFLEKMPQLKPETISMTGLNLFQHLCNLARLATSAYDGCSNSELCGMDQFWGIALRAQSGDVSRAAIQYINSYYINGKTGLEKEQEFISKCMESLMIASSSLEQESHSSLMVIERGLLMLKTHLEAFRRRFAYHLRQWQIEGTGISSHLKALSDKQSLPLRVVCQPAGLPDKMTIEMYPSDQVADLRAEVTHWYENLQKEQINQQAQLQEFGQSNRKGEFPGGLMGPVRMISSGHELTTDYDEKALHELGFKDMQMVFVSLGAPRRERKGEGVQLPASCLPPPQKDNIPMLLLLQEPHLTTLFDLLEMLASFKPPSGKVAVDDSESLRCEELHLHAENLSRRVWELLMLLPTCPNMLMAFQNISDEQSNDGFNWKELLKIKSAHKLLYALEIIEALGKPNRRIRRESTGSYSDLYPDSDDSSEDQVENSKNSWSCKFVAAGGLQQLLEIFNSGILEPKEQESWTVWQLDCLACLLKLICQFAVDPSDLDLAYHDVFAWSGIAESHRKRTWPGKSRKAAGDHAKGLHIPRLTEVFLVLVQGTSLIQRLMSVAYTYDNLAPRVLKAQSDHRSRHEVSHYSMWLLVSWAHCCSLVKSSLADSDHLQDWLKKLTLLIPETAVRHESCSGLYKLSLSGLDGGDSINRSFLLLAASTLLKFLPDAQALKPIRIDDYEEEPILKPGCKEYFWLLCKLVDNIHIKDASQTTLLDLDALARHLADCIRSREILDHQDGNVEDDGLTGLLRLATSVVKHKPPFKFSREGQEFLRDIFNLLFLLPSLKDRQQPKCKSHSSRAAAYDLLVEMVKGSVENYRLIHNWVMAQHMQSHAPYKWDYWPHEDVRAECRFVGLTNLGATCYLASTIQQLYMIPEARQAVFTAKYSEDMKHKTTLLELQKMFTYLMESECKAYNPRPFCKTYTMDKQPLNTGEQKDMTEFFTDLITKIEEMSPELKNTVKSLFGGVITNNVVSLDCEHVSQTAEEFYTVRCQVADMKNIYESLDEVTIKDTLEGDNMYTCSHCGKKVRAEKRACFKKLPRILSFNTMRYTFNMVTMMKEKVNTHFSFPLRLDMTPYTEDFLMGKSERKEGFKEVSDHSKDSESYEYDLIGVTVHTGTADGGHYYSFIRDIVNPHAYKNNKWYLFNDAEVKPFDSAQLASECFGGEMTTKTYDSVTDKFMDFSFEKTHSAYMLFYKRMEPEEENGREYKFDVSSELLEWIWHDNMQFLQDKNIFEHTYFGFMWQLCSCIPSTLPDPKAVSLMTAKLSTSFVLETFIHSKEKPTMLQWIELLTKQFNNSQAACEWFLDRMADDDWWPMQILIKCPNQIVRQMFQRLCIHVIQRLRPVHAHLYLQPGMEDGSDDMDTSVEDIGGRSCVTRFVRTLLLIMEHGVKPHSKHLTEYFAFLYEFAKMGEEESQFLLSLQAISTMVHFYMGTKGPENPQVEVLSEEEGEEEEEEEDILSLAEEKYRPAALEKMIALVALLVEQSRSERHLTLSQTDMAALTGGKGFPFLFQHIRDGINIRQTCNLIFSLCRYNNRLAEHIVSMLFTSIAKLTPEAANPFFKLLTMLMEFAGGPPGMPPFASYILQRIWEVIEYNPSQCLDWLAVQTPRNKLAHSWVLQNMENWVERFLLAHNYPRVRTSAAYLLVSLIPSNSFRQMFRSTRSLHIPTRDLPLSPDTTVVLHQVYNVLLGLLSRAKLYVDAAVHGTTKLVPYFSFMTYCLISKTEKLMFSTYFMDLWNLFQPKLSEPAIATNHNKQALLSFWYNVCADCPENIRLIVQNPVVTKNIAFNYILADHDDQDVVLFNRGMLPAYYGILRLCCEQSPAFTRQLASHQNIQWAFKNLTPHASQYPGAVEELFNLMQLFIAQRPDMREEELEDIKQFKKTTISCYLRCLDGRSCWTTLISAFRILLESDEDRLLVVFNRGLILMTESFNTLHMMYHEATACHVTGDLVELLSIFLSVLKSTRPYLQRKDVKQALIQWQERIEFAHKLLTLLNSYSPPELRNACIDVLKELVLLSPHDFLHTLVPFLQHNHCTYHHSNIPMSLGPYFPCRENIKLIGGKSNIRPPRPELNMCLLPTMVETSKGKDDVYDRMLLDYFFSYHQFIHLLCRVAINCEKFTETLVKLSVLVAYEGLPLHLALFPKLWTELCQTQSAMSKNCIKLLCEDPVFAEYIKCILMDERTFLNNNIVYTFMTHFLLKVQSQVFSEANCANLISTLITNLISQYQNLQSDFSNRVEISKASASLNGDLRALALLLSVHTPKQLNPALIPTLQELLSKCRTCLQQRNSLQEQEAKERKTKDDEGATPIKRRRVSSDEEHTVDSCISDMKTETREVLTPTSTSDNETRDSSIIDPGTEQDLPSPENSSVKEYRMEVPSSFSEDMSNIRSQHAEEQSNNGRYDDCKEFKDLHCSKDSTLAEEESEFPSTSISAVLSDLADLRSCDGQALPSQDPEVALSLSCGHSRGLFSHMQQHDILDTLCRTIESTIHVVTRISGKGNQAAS

O=C(CCl)NCCC1=CCCCC1
inactive: [1] 0.0934 | [2] -0.119 | [3] -0.0475 | [4] 0.131 | [5] 0.0999
